{"source": "PubChem BioAssay AID504848", "about": "(National Center for Advancing Translational Sciences (NCATS), 2011)", "note": "Values joined by “and” are separate entries in the source; they are usually repeats but may differ in a detail not shown here. Equal values may be shown once. About 1,400 (61%) of roughly 2,300 compounds were called active. Another 29% or so got no clear call; they are omitted. Calls follow the shape of the dose curve; as a rule, active = well fitted inhibition curve with a large enough effect; inconclusive = small, poorly fitted or top-dose-only effect, or effect the other way; inactive = no such curve, though single readings can be large or run the other way. So high a share suggests a set chosen from earlier hits. The list shows a part of the results. % is scaled to controls: 0 for no effect and ±100 for the full control effect; potency is read from the fitted curve at half-maximal effect.", "data": [{"experiment": "Confirmation screen for delayed death inhibitors of the malarial parasite plastid, 96 hour incubation; also: nearly all actives have a fitted effect of over 60% in size", "settings": "P. falciparum luciferase growth in erythrocytes; series mostly up to 28.7 µM; activity change, negative = inhibition: at the top concentration", "procedure,_shortened": "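Two-generation (96 h, 37 C) exposure of P. falciparum carrying an integrated firefly luciferase reporter in erythrocytes, 0.1% parasitemia and 2% hematocrit final, Albumax-supplemented RPMI. Luminescence decrease measures growth inhibition.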", "values": [{"smiles": "CC(C)C1N=C(c2ccc3c(c2)OCO3)CC(c2ccccc2O)N1", "note": "(configuration not stated)", "Potency": "14.1 µM (active)"}, {"smiles": "COc1ccccc1N1CCN(CCC(=O)Nc2ccc(F)cc2)CC1", "Potency": "12.6 µM (active)"}, {"smiles": "CC(C)(C(=O)N[C@H](CO)c1ccccc1)C(=O)N[C@H](CO)c1ccccc1", "activity change, negative = inhibition": "-4.34% (inactive)"}, {"smiles": "O=C(CSc1nc(-c2ccco2)cc(C(F)(F)F)n1)Nc1ccccc1C(F)(F)F", "Potency": "12.6 µM (active)"}, {"smiles": "Cn1cc([N+](=O)[O-])c(C(=O)Nc2ccn(C34CC5CC(CC(C5)C3)C4)n2)n1", "activity change, negative = inhibition": "-6.68% (inactive)"}, {"smiles": "CC(C)NC(=O)c1onc(CSc2cccc(F)c2)c1C(=O)O", "activity change, negative = inhibition": "-23.2% (inactive)"}, {"smiles": "O=c1oc2ccccc2c(O)c1CN1CCCCC1", "activity change, negative = inhibition": "0.904% (inactive)"}, {"smiles": "Cn1c(=O)c2c([nH]c(=O)n2C)n(C)c1=O", "activity change, negative = inhibition": "-20.4% (inactive)"}, {"smiles": "Cc1ccc(NC(=O)c2ccc3c(SCC(=O)O)c4c(nc3c2)CCCC4)c(Br)c1", "Potency": "7.94 µM (active)"}, {"smiles": "Cc1cc(=O)oc2c3c(cc(OCC(=O)Nc4cccnc4)c12)OC(C)(C)CC3", "Potency": "1.26 µM (active)"}, {"smiles": "Cn1nnnc1Sc1ncnc2scc(-c3cccc(S(C)(=O)=O)c3)c12", "Potency": "12.6 µM (active)"}, {"smiles": "O=C(c1ccc(Br)o1)N1CCN(c2ccc3nnc(-c4ccccc4)n3n2)CC1", "Potency": "7.94 µM (active)"}, {"smiles": "COc1ccc(Nc2nnc(-c3ccccc3)c3ccccc23)cc1C(=O)N1CCCCC1", "Potency": "2.82 µM (active)"}, {"smiles": "Brc1cccc(OCCCCN2CCCCC2)c1", "Potency": "12.6 µM (active)"}, {"smiles": "CCCc1cc(=O)n2nc(N3CCC(C(=O)N4CCN(c5ccc(OC)cc5)CC4)CC3)sc2n1", "Potency": "10 µM (active)"}, {"smiles": "O=C(NCCCn1ccnc1)C(=O)NCC1OCCN1S(=O)(=O)c1ccc(F)cc1", "note": "(configuration not stated)", "activity change, negative = inhibition": "-11.4% (inactive)"}, {"smiles": "COCCn1c(SCC(=O)Nc2ccccc2F)nc2c(c1=O)SCC2", "activity change, negative = inhibition": "-97.8% (inactive)"}, {"smiles": "C=CCn1cccc(/C=C/C(=O)c2ccc(C(C)(C)C)cc2)c1=S", "Potency": "0.794 µM (active)"}, {"smiles": "CCOC(=O)c1cc2c(nc1NC(=S)Nc1ccccc1)CC(C)(C)OC2", "Potency": "12.6 µM (active)"}, {"smiles": "O=C(CCNC(=O)c1ccc(Cl)cc1)NC1CCCc2ccccc21", "note": "(configuration not stated)", "Potency": "12.6 µM (active)"}, {"smiles": "Cc1oc(-c2ccccc2Cl)nc1Cn1cccc1C1=NC(c2ccccc2)CO1", "note": "(configuration not stated)", "Potency": "12.6 µM (active)"}, {"smiles": "COc1ccc(OC)c(CCNC(=O)CCn2nc(C)c3c(C)n(-c4ccccc4)nc3c2=O)c1", "Potency": "5.62 µM (active)"}, {"smiles": "CCOC(=O)c1c(-c2ccc(C)cc2C)csc1NC(=O)CSc1nnnn1C", "Potency": "3.98 µM (active)"}, {"smiles": "COc1ccc(C(=O)NC2CC2)cc1OC1CCN(Cc2ccccc2)CC1", "Potency": "14.1 µM (active)"}, {"smiles": "Cc1c(-c2ccccc2)nc2ccccc2c1C(=O)Nc1ccncc1", "Potency": "0.178 µM (active)"}, {"smiles": "COc1cc2c(cc1OC)CN(Cc1cc(=O)oc3c(C)c(C)ccc13)CC2", "Potency": "15.8 µM (active)"}, {"smiles": "CCOC(=O)N1CCN(C(=O)c2ccc3c(c2)N(Cc2cc(C)ccc2C)C(=O)c2ccccc2S3=O)CC1", "note": "(configuration not stated)", "Potency": "3.98 µM (active)"}, {"smiles": "COc1cc(CNC(=O)CCn2nc(C)c3c(C)n(-c4ccccc4)nc3c2=O)cc(OC)c1OC", "Potency": "12.6 µM (active)"}, {"smiles": "CCOc1cc([N+](=O)[O-])cc(/C=N/NC(=O)c2c(-c3ccccc3)noc2C)c1O", "Potency": "14.1 µM (active)"}, {"smiles": "COc1ccccc1-c1cc(C(=O)N/N=C/c2ccc(C)s2)c2ccccc2n1", "Potency": "5.01 µM (active)"}, {"smiles": "Cc1ccc(-n2nc3c(=O)n(CCCC(=O)NCc4ccco4)nc(C)c3c2C)cc1", "Potency": "2.24 µM (active)"}, {"smiles": "COc1ccc(Cl)cc1NC(=O)C(=O)NCc1ccncc1", "activity change, negative = inhibition": "-9.49% (inactive)"}, {"smiles": "O=C(Cn1c(=O)oc2ccc(Cl)cc21)NC1CCCCC1", "Potency": "10 µM (active)"}, {"smiles": "Cc1ccc(C(=O)NCCn2ccc3ccccc32)cc1[N+](=O)[O-]", "activity change, negative = inhibition": "-13.4% (inactive)"}, {"smiles": "Cc1ccc2c(c1)c1c3n2CCN(C(=O)CCl)C3CCC1", "note": "(configuration not stated)", "Potency": "14.1 µM (active)"}, {"smiles": "Nc1nc(C2CC2)c(Sc2sc(N)nc2C2CC2)s1", "activity change, negative = inhibition": "-23.1% (inactive)"}, {"smiles": "CCCc1cc(C(=O)N2CCCC(N3CCN(c4ccccc4F)CC3)C2)n(C)n1", "note": "(configuration not stated)", "Potency": "10 µM (active)"}, {"smiles": "Cc1ccc(CNS(=O)(=O)c2ccc(C)s2)cc1", "activity change, negative = inhibition": "25.7% (inactive)"}, {"smiles": "CCN1CCC(Nc2ccnc3cc(Cl)ccc23)CC1", "Potency": "0.158 µM (active)"}, {"smiles": "CS(=O)(=O)N1CCN(c2ccc(NC(=O)c3ccc([N+](=O)[O-])o3)cc2)CC1", "Potency": "7.08 µM (active)"}, {"smiles": "CCCCN(CCCC)CCC(O)c1cc2c(Cl)cc(Cl)cc2c2cc(C(F)(F)F)ccc12", "note": "(configuration not stated)", "Potency": "39.8 nM (active) and 20 nM (active)"}, {"smiles": "O=C(NCc1ccccc1)C1=C[C@@H](c2coc3ccccc3c2=O)C[C@@H](OCc2ccc(CO)cc2)O1", "Potency": "7.08 µM (active)"}, {"smiles": "COc1ccc(CCNC(=O)C2CCN(S(=O)(=O)c3ccc(OC)c(OC)c3)CC2)cc1OC", "Potency": "12.6 µM (active)"}, {"smiles": "O=C(NC(Cc1c[nH]c2ccccc12)C(=O)Nc1ccc(F)cc1)c1cccs1", "note": "(configuration not stated)", "Potency": "10 µM (active)"}, {"smiles": "COc1ccccc1NC(=O)c1ccc2nc(-c3ccccc3)c(-c3ccccc3)nc2c1", "activity change, negative = inhibition": "2.71% (inactive)"}, {"smiles": "Cc1ccc(Nc2nc(NCc3ccco3)c3ccccc3n2)cc1", "Potency": "2 µM (active)"}, {"smiles": "CCOc1ccc(/C=C/[N+](=O)[O-])c2ccccc12", "Potency": "15.8 µM (active)"}, {"smiles": "CCN(CC(=O)Nc1c(F)cccc1F)C(=O)c1ccc(S(=O)(=O)NCc2ccco2)cc1", "activity change, negative = inhibition": "-12.1% (inactive)"}, {"smiles": "S=c1[nH]nc(-c2cc(-c3ccccc3)n[nH]2)n1/N=C/C(Br)=C/c1ccccc1", "Potency": "3.98 µM (active)"}, {"smiles": "Cc1ccc(OCCSCc2nnc(NC(=O)Nc3cccc(Cl)c3)s2)cc1", "Potency": "2 µM (active)"}, {"smiles": "O=C(C=C=Nc1ccccc1)C(=O)N=C=Cc1ccccc1", "Potency": "7.94 µM (active)"}, {"smiles": "COC(=O)c1ccc(NC(=O)c2cccc(NC(=O)c3ccccc3)c2)cc1", "Potency": "7.94 µM (active)"}, {"smiles": "C=CCn1c(C)cc(C2=NNC(=NCc3ccccc3)SC2)c1C", "Potency": "14.1 µM (active)"}, {"smiles": "COc1cc(Cn2nnc3ccccc32)ccc1O", "Potency": "11.2 µM (active)"}, {"smiles": "CCCNC(=O)c1ccc(S(=O)(=O)c2ccc(OC)cc2)c([N+](=O)[O-])c1", "Potency": "5.01 µM (active)"}, {"smiles": "COc1cc(OC)c2c(-c3cccc(-c4cccc(N)c4)c3)cc(=O)oc2c1", "Potency": "10 µM (active)"}, {"smiles": "COC1C(OC(=O)/C=C/C=C/C=C/C=C/C(=O)O)CCC2(CO2)C1C1(C)OC1CC=C(C)C", "note": "(configuration not stated)", "Potency": "0.0501 µM (active)"}]}]}
